Hits are enriched below; roughly 15% of the tested compounds scored in any of these assays.
Pf growth 48h – Primary qHTS for delayed death inhibitors of the malarial parasite plastid, 48 hour incubation | Potency, µM (top dose mostly 28.7 µM), inactives show at the top dose activity change, negative = inhibition, usual class: inhibitors | P. falciparum luciferase growth in erythrocytes, 48 h | hit rate 5.9% among 310,000; also: potency is read from the fitted curve at half-maximal effect; % is scaled to controls: 0 for no effect and ±100 for the full control effect
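Parasite viability was followed by luminescence of a genomically integrated firefly luciferase. Cultures held 0.1% parasitemia at 2% hematocrit (final), incubated under 5% CO2 at 37 C.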
Sm TGR block – qHTS Assay for the Inhibitors of Schistosoma Mansoni Peroxiredoxins; AID 485364, 2010; Potency, µM (doses to about 114 µM), for the others: top-dose activity change, negative = inhibition, hits mostly inhibitors; Schistosoma mansoni thioredoxin glutathione reductase (TGR), Q962Y6; hit rate 3% among 360,000; purified TGR, DTNB reduction, TNB absorbance 405 nm; also: potency is read from the fitted curve at half-maximal effect; % is scaled to controls: 0 for no effect and ±100 for the full control effect; nearly all actives have a fitted effect of over 60% in size
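First, TGR (20 nM dispensed) and NADPH were mixed with compound. Second, a 15 min room-temperature incubation followed. Third, further NADPH and then DTNB were added to start the reaction. Finally, TNB absorbance was monitored kinetically.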
HCV inhibitor – qHTS Assay for Inhibitors of Hepatitis C Virus (HCV) | hit rate 3.4% among 340,000 | Huh7.5.1 HCVcc-Cre infection, luciferase reporter, 44 h | Potency, µM (doses to about 41.8 µM), for inactives: at the top dose activity change, negative = inhibition, usual class: inhibitors; also: potency is read from the fitted curve at half-maximal effect; % is scaled to controls: 0 for no effect and ±100 for the full control effect
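Infectious HCVcc-Cre (~0.5 moi) was added to cells just after compound, with cells seeded 4 h earlier at 1,000 per well. Luciferase activity after 44 h culture reported infection; substrate was incubated 15 min at room temperature before reading.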
SARS PLpro yeast – qHTS of Yeast-based Assay for SARS-CoV PLP | S. cerevisiae expressing SARS-CoV PLpro, growth rescue | Potency, µM (titrated, usually from 32.9 µM), for inactives: at the top dose activity, positive = growth rescue, actives largely listed as activators | hit rate 0.19% among 330,000; calls by dose curve; also: potency is read from the fitted curve at half-maximal effect; 0% is about no effect; nearly all actives have a fitted effect of over 55% in size
HCMV antiviral – qHTS Assay for inhibitors of the human cytomegalovirus (HCMV) | AID 1259415, 2018 | HFF cells, HCMV-luciferase reporter, 72 h; stronger effect = lower value | activity change, negative = inhibition, % at 57.5 µM | hit rate 4.5% among 410,000; in the data active = activity change below about -60%; inconclusive = no clear call, values can overlap the other calls; inactive = above about -39%; also: % is scaled to controls: 0 for no effect and ±100 for the full control effect
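Two-dose cell screen: HFF monolayers treated with compounds and infected with luciferase-expressing HCMV at 1 PFU/cell, 72 h at 37C, then lysed for luciferase measurement.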
Pf growth 96h – Primary qHTS for delayed death inhibitors of the malarial parasite plastid, 96 hour incubation | P. falciparum luciferase reporter growth, 96 h | Potency, µM (series often up to 28.7 µM), inactives show at the highest dose activity change, negative = inhibition, actives largely listed as inhibitors | hit rate 6.9% among 320,000 | AID 504834, 2011; also: potency is read from the fitted curve at half-maximal effect; % is scaled to controls: 0 for no effect and ±100 for the full control effect
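Infected RBCs, 2% Hct / 0.05% parasitemia final; luciferase-reporter P. falciparum; cpd 96 h, 37 C, 5% CO2; luciferase detection reagent; luminescence.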
Active calls of the source: *; ? = inconclusive; . = no result given; [ ] = remark or other dose. Unless noted, calls follow the shape of the dose curve; as a rule, active = well fitted curve in the direction sought with a large enough effect; inconclusive = small, poorly fitted or top-dose-only effect, or another doubt; inactive = no such curve, though single readings can be large; an effect the other way counts as inactive or inconclusive.

SMILES | Pf growth 48h | Sm TGR block | HCV inhibitor | SARS PLpro yeast | HCMV antiviral | Pf growth 96h
CCn1cc(CCCC(=O)NCc2ccc(OC)cc2)c2ccccc21 | 2.3µM* | -4% | ? | -2% | 11 | 5%
CCCCCC(=O)N1C[C@H](O)[C@@H](n2cc(C3CC3)nn2)C[C@@H]1c1ccc(C)cc1 | . | . | . | . | 12 | .
O=C(COC(=O)CNS(=O)(=O)/C=C/c1ccccc1)Nc1cc(S(=O)(=O)N2CCCCC2)ccc1Cl | -6% | 13% | 20% | 0% | ? | -19%
COc1ccc(S(=O)(=O)n2nc(OC(=O)c3cccs3)cc2N)cc1 | 0% | -20% | 1% | -1% | 41 | 40%
COc1ccccc1NC(=O)CSc1ncc2c(n1)-c1ccccc1N(Cc1ccccc1C)S2(=O)=O | . | 15% | . | . | 8 | .
OC(COCC(F)(F)C(F)(F)C(F)(F)C(F)F)Cn1c2ccc(Cl)cc2c2cc(Cl)ccc21 (stereo unspecified) | 1µM* | -6% | 3.2µM* | -94% | . | 0.59µM*
O=C(Nc1ccc2nc(SCC(=O)N3CCOCC3)sc2c1)c1ccc(Br)cc1 | . | -3% | . | . | -4 | .
O=C1c2[nH]nc(-c3ccccc3O)c2C(c2cccc(O)c2)N1Cc1ccco1 (stereo unspecified) | 2% | 1% | ? | 4% | 21 | ?
CCc1ccc(S(=O)(=O)NCc2ccc3c(c2)CCN3C(=O)c2ccc(C)cc2)cc1 | . | -12% | . | . | 52 | .
COc1ccccc1COn1c(=O)c(-c2ccco2)[n+]([O-])c2ccccc21 | ? | 14µM* | -13% | -2% | ? | -4%
Cc1ccc(C(=O)NNC(=O)COc2ccc(Cl)cc2C)o1 | -6% | 3% | 8% | -6% | 150 | -14%
CS(=O)(=O)n1nc(OC(=O)c2cccc3ccccc23)cc1N | 20% | 0% | 8% | -7% | 203 | 5.2µM*
O=C(/C=C\c1ccccc1[N+](=O)[O-])Nc1ccccc1 | 101% | 3% | -25% | 1% | 57 | 1%
O=C(COc1cccc(C(F)(F)F)c1)Nc1ccccc1N1CCCCC1 | 10µM* | -5% | -13% | -9% | -18 | ?
COC(CNS(=O)(=O)c1ccc(Cl)cc1)c1ccccc1 (stereo unspecified) | -12% | 8% | 7% | 24% | -13 | 13µM*
C=C(CC[C@@H](C)[C@H]1CCC2[C@]1(C)CC[C@]13C[C@@]14CCC(OC(=O)/C=C/c1ccc(O)c(OC)c1)C(C)(C)[C@@H]4CC[C@@]23C)C(C)C (stereo partly specified) | 0% | . | . | . | . | ?
OCC1(CO)CCCC(CO)(CO)C1O | . | . | 10% | . | -9 | .
CC(C)NC(=O)C1(C)CCN1Cc1ccc(Cl)cc1 (stereo unspecified) | . | . | . | . | -16 | .
COC(=O)c1ccccc1S(=O)(=O)NNC(=O)c1nn(C)c(=O)c2ccccc12 | . | . | 5% | -16% | -14 | .
c1ccc(-c2nc3nc4ccccc4nc3n2Cc2ccco2)cc1 | -35% | 10µM* | -17% | -11% | 66 | -3%
CC(C)(C)c1ccc(OCc2nc3ccccc3n2CCOc2ccccc2)cc1 | . | 8% | . | . | 52 | .
CSCCC(c1nnnn1Cc1ccccc1)N1CCC(n2c(=O)[nH]c3ccccc32)CC1 (stereo unspecified) | . | . | . | . | -90* | .
COc1ccc(/C(N)=N/OC(=O)c2ccc(OC)c([N+](=O)[O-])c2)cc1OC | ? | 25% | 35µM* | -1% | -21 | 32%[5.75 µM]
CCOC(=O)c1cc(-c2ccc(C#N)cc2)nc2c1c(C)nn2CCC#N | ? | -8% | 12% | 3% | -5 | .
COc1ccc(CN2C(=O)C(CC(=O)NC3CCCC3)CC(C(=O)N3CCOCC3)=C2C)cc1 (stereo unspecified) | . | . | . | . | 0 | .
SMILES | Pf growth 48h | Sm TGR block | HCV inhibitor | SARS PLpro yeast | HCMV antiviral | Pf growth 96h
COC(=O)C(O)(c1ccc(NC(=S)NC(=O)c2ccccc2)cc1)C(F)(F)F (stereo unspecified) | 33% | 28µM* | -11% | 12% | -20 | -1%
O=C(COC(=O)c1cccc(Br)c1)NCC1CCCO1 (stereo unspecified) | . | . | ? | -6% | -24 | .
O=S(=O)(c1ccccc1F)N1CCC(Oc2ccc(-n3cnnn3)cc2)CC1 | 11% | 21% | 3% | -1% | -62* | ?
CCN=c1scc(C)n1/N=C/c1ccc(O)c(O)c1O | ? | 20µM* | -5% | -5% | -2 | 7.4µM*
COC(=O)C1=C(c2ccc(-c3ccccc3)c(F)c2)C[C@@H]2CC[C@H]1N2C(=O)NCCOc1ccccc1 | 3.3µM* | 2% | 13µM* | 0% | 40 | ?
c1cnn(-c2cncc(-n3cccn3)n2)c1 | 58% | 15% | 3% | 0% | -29 | -20%
COc1ccc(C)cc1NC(=O)c1nn(C)cc1Br | -7% | 0% | ? | -2% | -12 | -18%
O=C(c1ccc2c(c1)N(Cc1ccc(F)cc1Cl)C(=O)c1ccccc1S2)N1CCC2(CC1)OCCO2 | . | 2% | . | . | -68* | .
COc1cccc(N2C(=O)CC(Nc3ccc(N4CCOCC4)cc3)C2=O)c1 (stereo unspecified) | 23% | ? | 18% | -3% | . | 29%
CCc1ccc(NC(=O)c2sc3nc(C)cc(C)c3c2NC(=O)c2ccccc2OC)cc1 | . | -3% | . | . | 15 | .
CCc1nc2oc3cc(OC)ccc3c(=O)c2c(=O)n1Cc1ccco1 | 12µM* | 28µM* | -13% | 2% | -35 | ?
Cc1ccc(-c2nnc(Nc3ccc(O)cc3)c3ccccc23)cc1S(=O)(=O)N1CCCCC1 | . | -8% | . | . | -90* | .
O=C(COc1ccc(Cl)cc1)NNC(=O)c1ccccn1 | 5.2µM* | 4% | 1% | 1% | 16 | ?
CC1=NN(c2ccccc2)C(=O)/C1=C\c1cc(C)n(-c2cccnc2)c1C | ? | -22% | -24% | -2% | -73* | ?
O=C(Cc1ccsc1)Nc1ccccc1F | 21% | 4% | 0% | 13% | 5 | 47%
Cc1ccccc1NC(=O)c1ccc(Nc2c([N+](=O)[O-])cc([N+](=O)[O-])c3ccccc23)cc1 | ? | 6% | 14µM* | -2% | -92* | ?
Cc1nc(NC(=O)C2CCCC2)sc1Cc1ccc2c(c1)OCO2 | ? | 0% | 4% | -15% | ? | ?
COc1ccc(C2c3[nH]c4ccccc4c3C[C@H]3C(=O)N(C4CCN(Cc5ccccc5)CC4)CC(=O)N23)cc1OC (stereo partly specified) | 1.5µM* | 8% | ? | 1% | -12 | 1.5µM*
C[C@H]1CN([C@@H](C)CO)C(=O)c2cccc(NC(=O)C3CC3)c2O[C@H]1CN(C)Cc1ccc(C(F)(F)F)cc1 | . | . | 3% | -3% | -88* | .
